Results filed as inconclusive are left out. Where a call stands in place of a potency, no number is given. The source made the active and inactive calls. Calls follow the shape of the dose curve; as a rule, active = well fitted inhibition curve with a large enough effect; inconclusive = small, poorly fitted or top-dose-only effect; inactive = flat fitted curve, though single readings scatter.
target: Calcium and integrin-binding protein 1 (Homo sapiens) (UniProt Q99828); experiment: Primary qHTS for Identification of Calcium Integrin Binding Protein 1 (CIB1) Competitor (AID 1508620); conditions: CIB1-GST / FITC-alphaIIb peptide fluorescence polarization; series mostly up to 114 µM;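 also: GST tagged CIB1 binding a fluorescein labelled alphaIIb integrin peptide tracer; top concentration of the series differs between compounds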
Procedure, shortened: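 CIB1-GST (1 uM final) and compound incubated 15 min at room temperature before adding FITC-alphaIIb peptide tracer (100 nM final). Competition for binding read by fluorescence polarization (ex 480, em 540) after another 15 min at room temperature.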

Calcium and integrin-binding protein 1 (Homo sapiens), sequence (Q99828 whole entry, looked up): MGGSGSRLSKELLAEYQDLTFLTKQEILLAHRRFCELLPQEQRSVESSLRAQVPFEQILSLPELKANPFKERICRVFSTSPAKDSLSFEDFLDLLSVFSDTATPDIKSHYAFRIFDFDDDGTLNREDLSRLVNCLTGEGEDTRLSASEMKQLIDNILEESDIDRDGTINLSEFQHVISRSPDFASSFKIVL

Row | SMILES | Potency
1 | COc1ccccc1C1=Nn2c(COc3ccccc3)nnc2SC1 | inactive
2 | O=S(=O)(Nc1nccs1)c1ccc(NCc2ccccc2O)cc1 | inactive
3 | CNC(=O)C1CCN(c2nc(-c3ccc(Br)cc3)cs2)CC1 | inactive
4 | Cc1ccc(OCCn2c(CCNC(=O)c3ccc(Cl)cc3)nc3ccccc32)cc1 | inactive
5 | COc1ccc(-c2nc3ccccc3c(=O)n2Cc2ccccc2)cc1OCc1ccc(NC(C)=O)cc1 | inactive
6 | O=C(Nc1sc2c(c1-c1nc3ccccc3s1)CCNC2)C(F)F | inactive
7 | O=C(NC1CCCc2c1cnn2CCO)c1ccccn1 (stereo not given) | inactive
8 | COc1ccc(C2=Nn3c(nnc3-c3cc(OC)ccc3OC)SC2)cc1 | inactive
9 | O=C(Nc1ccc(Cl)c(Cl)c1)Nc1cccc(-c2ccncc2)n1 | inactive
10 | O=S(=O)(c1ccc2c(c1)OCCO2)N1C[C@@H]2C[C@H]1CN2S(=O)(=O)c1c(F)cccc1F | inactive
11 | Cc1ccnc(NC(=S)N2CCN(c3cccc(Cl)c3Cl)CC2)c1 | inactive
12 | COc1cccc(CNc2ccc(S(=O)(=O)Nc3nccs3)cc2)c1 | inactive
13 | Cc1ccc(CN(C)c2ncnc3ccc(-c4ccc(C(=O)O)o4)cc23)o1 | inactive
14 | COc1cccc(CNc2ncnc3ccc(-c4c(C)noc4C)cc23)c1 | inactive
15 | N#Cc1nc(NCC(F)F)c2ncn(-c3cccc(Cl)c3)c2n1 | inactive
16 | Cc1cc2c(s1)c1cnn(Cc3cccc(Cl)c3F)c(=O)c1n2C | inactive
17 | COc1ccc(S(=O)(=O)Nc2cc(OC)cc3cccnc23)cc1 | inactive
18 | N#Cc1ccccc1CCc1nc2ncc(Br)cc2[nH]1 | inactive
19 | COC(=O)c1c(-c2ccccc2)no[n+]1[O-] | inactive
20 | COc1ccc(CC(=O)Nc2nc(-c3ccc4c(c3)CCN4C(=O)c3ccccc3C)c(C)s2)cc1 | inactive

Row | SMILES | Potency
21 | Cc1ccc(-c2ccc(=O)n(CC(=O)N(C)CCN(C)C)n2)cc1 | inactive
22 | O=C(Nc1cncc(-c2cccc3ccccc23)c1)c1cccs1 | inactive
23 | Cc1ccc(NS(=O)(=O)c2cc3c(cc2Cl)NC(=O)C3)cc1C | inactive
24 | N#Cc1cccc(-c2noc(-c3ccccc3F)n2)c1 | inactive
25 | CC(=O)c1ccc(N2CCN(S(=O)(=O)c3ccc4[nH]c(=O)oc4c3)CC2)cc1 | inactive
26 | Clc1ccc(CSc2nc3ncc(Br)cc3[nH]2)cc1Cl | inactive
27 | c1ccc(CN(Cc2ccccc2)Cc2nnc(-c3cc4ccccc4[nH]3)s2)cc1 | inactive
28 | COC(=O)c1ccccc1S(=O)(=O)Nc1ccc(OC)cc1 | inactive
29 | O=[S+]([O-])(c1ccc2c(c1)OCCO2)N1CCN([S+](=O)([O-])c2c(O)cc(F)cc2F)CC1 | inactive
30 | COc1ccc(NC(=O)CN2C(=O)N/C(=C\c3cccn3-c3ccc(C(=O)NC#N)cc3)C2=O)cc1 | inactive
31 | CCOc1ccc(C(=O)Oc2ccc(-c3nc4ccccc4[nH]3)cc2)cc1 | inactive
32 | CCOc1cc2c(cc1OCC)CN(C(=O)c1cc3sccc3n1Cc1ccccc1)CC2 | inactive
33 | Cc1cc(N[S+](=O)([O-])c2ccc3c(c2)CCC(=O)N3C)ccc1F | inactive
34 | O=C1CCc2cc([S+](=O)([O-])Nc3ccc(N[S+](=O)([O-])c4ccc5c(c4)CCC(=O)N5)cc3)ccc2N1 | inactive
35 | Cc1cc2c(s1)c1cnn(Cc3c(F)cc(F)cc3F)c(=O)c1n2C | inactive
36 | Cc1nc(C(C)N(C)c2ncnc3ccc(-c4ccc5c(c4)OCO5)cc23)cs1 (stereo not given) | inactive
37 | Cc1ccnc(NC(=S)N2CCCN(c3cccc(C(F)(F)F)c3)CC2)c1 | inactive
38 | NC(=O)C1CCN(c2nc(-c3cccc(Cl)c3)cs2)CC1 | inactive
39 | O=C(OCC#CCSc1nnc(-c2cccc(F)c2)o1)c1ccc(F)cc1 | inactive
40 | COc1cccc(C2=Nn3c(nnc3-c3cccc(OC)c3OC)SC2)c1 | inactive
